# From PubChem
# The list is not random: actives were taken first. Their share in the collection is about 4%.
# FGF22 binding: FGF22 (human) thermal shift binding | Q9HCT0 | recombinant FGF22 thermal shift, SYPRO orange fluorescence; percent of sucrose octasulfate shift, DMSO zero | activity (Tm shift, normalised), % at 9.99 µM | 340,000 tested, 1.5% active | AID 651658;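 active = mean Tm shift, scaled 0 neutral to 100 positive control, at about 1.3% or above, every replicate too, limit read from the data; inconclusive = no clear call, values can overlap the other calls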
# RAD52 anneal inh: blocks human RAD52 DNA annealing | P43351 | recombinant RAD52 DNA annealing, FRET fluorescence | inhibition, % at 18.7 µM | 360,000 tested, 0.46% active;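 active = every replicate showing at least 50% inhibition; inconclusive = mean inhibition at least 50% but not in every replicate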
# AF4-AF9 inh: MLL-AF4/AF9 protein interaction inhibition; P42568; AlphaScreen, biotin-AF4 peptide binding to FLAG-AF9; inhibition, % at 10 µM; 350,000 tested, 0.47% active; AID 651704;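 active = every replicate reaching a set inhibition limit, whatever the replicate mean, cut at about 25% in these data; inconclusive = mean inhibition reaches that limit but some replicates miss it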
# Target sequence (P42568 whole entry, looked up): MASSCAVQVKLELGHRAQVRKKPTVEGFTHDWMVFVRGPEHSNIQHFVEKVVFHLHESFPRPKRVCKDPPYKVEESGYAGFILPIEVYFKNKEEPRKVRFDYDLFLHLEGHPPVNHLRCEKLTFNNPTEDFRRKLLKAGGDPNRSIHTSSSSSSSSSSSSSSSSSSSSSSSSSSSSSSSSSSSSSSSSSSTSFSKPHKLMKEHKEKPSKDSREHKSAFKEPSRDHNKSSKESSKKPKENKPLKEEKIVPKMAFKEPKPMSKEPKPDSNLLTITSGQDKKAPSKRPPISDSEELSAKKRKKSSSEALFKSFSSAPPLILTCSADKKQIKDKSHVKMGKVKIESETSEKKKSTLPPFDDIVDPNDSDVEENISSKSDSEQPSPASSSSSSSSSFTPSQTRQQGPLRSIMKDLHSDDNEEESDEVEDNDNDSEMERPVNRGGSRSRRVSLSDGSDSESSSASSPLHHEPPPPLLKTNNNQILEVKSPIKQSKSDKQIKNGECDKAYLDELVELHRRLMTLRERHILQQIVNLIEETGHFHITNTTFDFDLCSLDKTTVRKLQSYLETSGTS
# DENV2 CPE: DENV2-induced cell death inhibition; CPE inhibition, % at 9.99 µM; 350,000 tested, 1.7% active; DENV2-infected cells, cytopathic effect rescue, plate reader; in the data active = CPE inhibition above about 20%, passing the limit was not always enough; inconclusive = no clear call, values can overlap the other calls; tested in BHK-21 cells
# ERAP1 HTS inh: ERAP1 (human) enzyme inhibition | 340,000 tested, 0.15% active | inhibition, % at 10.7 µM | AID 652197 | recombinant ERAP1, Leu-AMC fluorescence, 60 min;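 active = mean replicate inhibition of at least 30%, or all replicates individually reaching that 30% level; inactive = mean below 30% and not every replicate reaching it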
# Hits are given with their value; - = inactive; ? = inconclusive; . = no result shown.
SMILES,FGF22 binding,RAD52 anneal inh,AF4-AF9 inh,DENV2 CPE,ERAP1 HTS inh
CC(C)N=C(NC(C)C)N1CC1,42.9,-,-,-,-
COC(=O)[C@H]1[C@H](CO)[C@H]2Cn3c(ccc(C4=CCCCC4)c3=O)[C@@H]1N2CCc1ccccc1,-,-,-,-,-
CC(C)(C)n1cc(C(=O)c2ccccc2)cc1-c1ccccc1,-,-,-,36,-
O=C(c1ccc2c(c1)N(Cc1ccc(F)cc1)CCS2)N1CCC2(CC1)OCCO2,-,-,-,-,-
C[n+]1ccc(-c2ccncc2)cc1,-,-,-,.,31.4
O=C(Cc1cccnc1)N1CCCCN2[C@H](C1)[C@H](c1ccc(/C=C/c3ccccc3)cc1)[C@@H]2CO,-,-,-,-,-
COC(=O)[C@@H]1C[C@H]1[C@@H](NP(=O)(c1ccccc1)c1ccccc1)c1ccccc1,-,-,.,-,-
C/C=C/c1ccc(C2[C@@H]3CN(Cc4cocn4)C[C@H]2N3)cc1 (stereo not given in full),.,56.3,28.7,-,-
Cc1ccc(NP(=O)(Oc2ccccc2)Oc2ccccc2)cc1,-,-,-,-,-
COC(=O)C1=C(c2ccc(Cl)c(C(F)(F)F)c2)C[C@@H]2CC[C@H]1N2C(=O)NCc1cc(C)oc1C(F)(F)F,-,-,-,25.5,-
O=C1NC(=O)C(CCc2ccncc2)(CCc2ccccn2)C(=O)N1c1ccc(Br)cc1 (stereo not given),43,-,-,-,-
COC(=O)[C@@H]1[C@@H](CO)[C@@H]2Cn3c(cccc3=O)[C@H]1N2C(=O)C1CCC1,-,-,-,-,-
CN1OC[C@@H]2CN[C@H](c3ccc(Br)cc3)C[C@@H]21,-,-,-,26,.
N#Cc1cccc(-c2ccc([C@H]3[C@@H](CO)N4CCCCN(C(=O)Cc5ccccc5)C[C@H]34)cc2)c1,-,-,-,27,-
CN(C)CC#Cc1ccc([C@@H]2[C@@H](CO)N3CCCCN(C(=O)Cc4ccccn4)C[C@@H]23)cc1,-,-,-,-,-
c1ccc(-c2cc(-c3ccccc3)[n+](-c3ccccc3)c(-c3ccccc3)c2)cc1,-,-,-,-,-
COc1cccc(NC(=O)CN2CC(c3ccccc3)CC2=O)c1 (stereo not given),-,-,-,-,-
CC1=NN(c2ccccc2)C(=O)/C1=C/c1c(O)[nH]c(=O)[nH]c1=O,1.4,-,-,-,-
CCN1CCC(NCC2CCCCC2)CC1,-,-,-,32.4,-
C[N+]1(C)C2CCC1CC(OC(=O)C(CO)c1ccccc1)C2 (stereo not given),43,-,-,-,-
CC(C)NC(=O)N1[C@@H]2Cn3c(ccc(-c4cccc(C(=O)N(C)C)c4)c3=O)[C@H]1[C@@H](C(=O)O)[C@@H]2CO,-,-,-,-,-
CC/C=C/CC(=O)N[C@@H](c1ccccc1)[C@@H](O)C(=O)O[C@H]1C[C@@]2(O)[C@@H](OC(=O)c3ccccc3)C3[C@](C)(C(=O)[C@H](OC(C)=O)C(=C1C)C2(C)C)[C@@H](O)C[C@H]1OC[C@@]31OC(C)=O (stereo not given in full),-,-,-,28.1,-
O=[N+]([O-])c1ccc(N2CCCCCC2)c2ncccc12,-,-,27,-,-
N#Cc1cccc(-c2ccc([C@@H]3[C@H]4CN(C(=O)Cc5ccncc5)CCCCN4[C@H]3CO)cc2)c1,-,-,-,-,-
COC(=O)[C@@H]1[C@@H](CO)[C@@H]2Cn3c(ccc(C4=CCCCC4)c3=O)[C@H]1N2CC1CCCCC1,.,-,-,-,-
SMILES,FGF22 binding,RAD52 anneal inh,AF4-AF9 inh,DENV2 CPE,ERAP1 HTS inh
O=C(C1CC1)N1C[C@@H]2N[C@H](C1)[C@@H]2c1ccc(-c2ccncc2)cc1,.,-,-,?,-
O=C1NC(=O)C(CCc2ccncc2)(CCc2ccncc2)C(=O)N1CCc1ccccc1,-,-,-,-,-
COc1ccc(C#Cc2ccc([C@@H]3[C@H](CO)N4CCCCN(C(=O)Cc5ccccc5)C[C@@H]34)cc2)cc1,-,-,-,-,-
c1ccc(-c2ccncc2)cc1,-,-,-,-,-
O=C(O)C(Br)Br,-,-,.,69.9,-
C=CCNC(=S)/N=C/c1c(O)[nH]c(=O)[nH]c1=O,-,-,-,-,-
Cc1ccc(OP(=O)(NC(C)c2ccccc2)Oc2ccc(C)cc2)cc1 (stereo not given),43,-,-,-,-
COc1cccc2c1C(=O)c1c(O)c3c(c(O)c1C2=O)CC(O)(C(C)=NO)CC3OC1CC(N)C(O)C(C)O1 (stereo not given),-,-,?,-,33
CP(=O)(O)CN1CCCCC1,43.9,-,-,-,-
CCCCC1(CCC)C(=O)NC(=S)NC1=O,43,-,-,-,-
COC(=O)[C@H]1C[C@@H]1[C@H](NP(=O)(c1ccccc1)c1ccccc1)c1ccccc1,1.8,-,-,?,-
COC(=O)C1=C(c2c(C)noc2C)C[C@@H]2CC[C@H]1N2C(=O)NC1CCCCC1,-,-,-,48,-
COCC#Cc1ccc([C@@H]2[C@H]3CN(C(=O)Cc4ccccn4)CCCCN3[C@H]2CO)cc1,-,-,-,-,-
Cc1nc2ccccc2c(=O)n1-c1nccs1,-,-,-,43.3,-
COC(=O)C1=C(c2ccc(Cl)c(C(F)(F)F)c2)C[C@@H]2CC[C@H]1N2C(=O)NCC1CC1,-,-,-,-,-
O=C(CN1CC(c2ccccc2)CC1=O)NCc1ccc(F)cc1 (stereo not given),43.3,-,-,-,-
O=C(Cc1ccncc1)N1CCCCN2[C@H](CO)[C@H](c3ccc(C#Cc4ccccc4F)cc3)[C@@H]2C1,-,.,-,-,.
Cc1cccc(S(=O)(=O)N2[C@@H]3c4ccc(-c5cccc(F)c5)c(=O)n4C[C@H]2[C@H](CO)[C@H]3C(=O)O)c1,-,-,.,-,.
O=C(Cc1cccnc1)N1CCCCN2[C@H](C1)[C@H](c1ccc(C#CC3(O)CCCC3)cc1)[C@@H]2CO,-,-,-,25,-
CCOC(=O)[C@]12Cc3ccccc3[C@H]1N(CCC(=O)OC)C(=O)c1cc(OC)ccc12,-,-,-,30,.
O=c1[nH]sc2cc(F)ccc12,-,-,-,.,31.3
CCCNC(=O)[C@H]1[C@H](CO)[C@H]2Cn3c(cccc3=O)[C@H]2N1CC,.,-,-,-,-
O=C(Cc1cccnc1)N1CCCCN2[C@H](CO)[C@H](c3ccc(C#CC4CC4)cc3)[C@H]2C1,-,-,-,-,-
COC(=O)[C@H]1[C@H](CO)[C@H]2Cn3c(ccc(-c4cccc(OC)c4)c3=O)[C@@H]1N2C(=O)c1ccccc1F,-,-,-,-,-
N#CC1(c2ccccc2)CCN(C2CC(=O)N(c3ccc4c(c3)OCO4)C2=O)CC1 (stereo not given),43.6,-,-,-,-
